Source: the supplement of paper PMC12494721
Counter-ions that a name gives are not always drawn.

How the values were obtained:
Conditions in all cases: incubation time: 27 h, anaerobic, 37 °C;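 for the amine columns active = adjusted P below 0.05 in both replicates with a change the same way and a mean fold change under 0.8 or over 1.25; inactive = the rest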
[1] = test system: Clostridium sporogenes DSM 1664; assay: growth (OD595) fold change vs plate DMSO controls (fold change (ratio)); higher = more growth
Summary of the method: (§1)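 Growth is calculated as fold change against the median of the DMSO control wells on each plate. Readings at 595 nm from anaerobic mGAM cultures (96-well, 27 h, 37 °C) were blank-subtracted, background-corrected with 20 µM compound solutions in water, and converted to OD by a calibration factor of 5. Fold changes above 1.5 were recorded as NA, and results are means of 2 biological replicates.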

[2] = test system: Escherichia coli IAI1; assay: as above
Summary of the method: as §1

[3] = test system: Klebsiella aerogenes DSM 30053; assay: as above
Summary of the method: as §1

[4] = test system: Ruminococcus gnavus DSM 108212; assay: as above
Summary of the method: as §1

[5] = test system: Klebsiella aerogenes DSM 30053; assay: fold change of Histamine concentration vs plate DMSO controls (fold change (ratio)); higher = more amine produced, active = hit call of the paper (significant change in both replicates, either direction)
Summary of the method: (§2)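 Each value is the fold change relative to DMSO-only wells on the same plate. Four gut bacterial strains were grown anaerobically in mGAM at 37 °C for 27 h in 80 µL wells, starting at OD 0.1 before a 1:1 dilution, with compounds at 20 µM final (sweeteners 50 µM). Whole cultures were extracted with cold acetonitrile/methanol containing 0.1% formic acid, centrifuged, and amines were quantified by LC–triple-quadrupole MS (dynamic MRM) against external calibration curves with within-batch drift correction. Values are means of 2 biological replicates.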

[6] = test system: Clostridium sporogenes DSM 1664; assay: fold change of Tryptamine concentration vs plate DMSO controls (fold change (ratio)); higher = more amine produced, active = hit call of the paper (significant change in both replicates, either direction)
Summary of the method: as §2

[7] = test system: Ruminococcus gnavus DSM 108212; assay: as above
Summary of the method: as §2

[8] = test system: Escherichia coli IAI1; assay: fold change of Putrescine concentration vs plate DMSO controls (fold change (ratio)); higher = more amine produced, active = hit call of the paper (significant change in both replicates, either direction)
Summary of the method: as §2

[9] = test system: Klebsiella aerogenes DSM 30053; assay: as above
Summary of the method: as §2

[10] = test system: Escherichia coli IAI1; assay: fold change of Cadaverine concentration vs plate DMSO controls (fold change (ratio)); higher = more amine produced, active = hit call of the paper (significant change in both replicates, either direction)
Summary of the method: as §2

[11] = test system: Klebsiella aerogenes DSM 30053; assay: as above
Summary of the method: as §2

[12] = test system: Ruminococcus gnavus DSM 108212; assay: fold change of 2-Phenylethylamine concentration vs plate DMSO controls (fold change (ratio)); higher = more amine produced, active = hit call of the paper (significant change in both replicates, either direction)
Summary of the method: as §2

Structure (SMILES): CCCc1nc(C)c2c(=O)nc(-c3cc(S(=O)(=O)N4CCN(CC)CC4)ccc3OCC)[nH]n12 [Vardenafil] (20 µM)
- growth [1]: 1.15
- growth [2]: 0.975
- growth [3]: 1.01
- growth [4]: 1.27
- fold change of Histamine concentration [5]: 1.03 (inactive)
- fold change of Tryptamine concentration [6]: 0.992 (inactive)
- fold change of Tryptamine concentration [7]: 1.05 (inactive)
- fold change of Putrescine concentration [8]: 1.01 (inactive)
- fold change of Putrescine concentration [9]: 1.01 (inactive)
- fold change of Cadaverine concentration [10]: 1.02 (inactive)
- fold change of Cadaverine concentration [11]: 1.01 (inactive)
- fold change of 2-Phenylethylamine concentration [12]: 1.07 (inactive)

Structure (SMILES): CC[C@H](C)[C@H](N)C1=N[C@H](C(=O)N[C@@H](CC(C)C)C(=O)N[C@H](CCC(=O)O)C(=O)N[C@H](C(=O)N[C@H]2CCCCNC(=O)[C@H](CC(N)=O)NC(=O)[C@@H](CC(=O)O)NC(=O)[C@H](Cc3cnc[nH]3)NC(=O)[C@@H](Cc3ccccc3)NC(=O)[C@H]([C@@H](C)CC)NC(=O)[C@@H](CCCN)NC2=O)[C@@H](C)CC)CS1 [Bacitracin] (20 µM)
- growth [1]: 1
- growth [2]: 1.05
- growth [3]: 1.02
- growth [4]: 0.0384
- fold change of Histamine concentration [5]: 0.999 (inactive)
- fold change of Tryptamine concentration [6]: 1.02 (inactive)
- fold change of Tryptamine concentration [7]: 0.0521 (active)
- fold change of Putrescine concentration [8]: 1.18 (inactive)
- fold change of Putrescine concentration [9]: 1.01 (inactive)
- fold change of Cadaverine concentration [10]: 1.01 (inactive)
- fold change of Cadaverine concentration [11]: 1 (inactive)
- fold change of 2-Phenylethylamine concentration [12]: 0.0535 (active)

Structure (SMILES): CN[C@@H]1[C@H](O[C@H]2[C@H](O[C@H]3[C@H](O)[C@@H](O)[C@H](NC(=N)N)[C@@H](O)[C@@H]3NC(=N)N)O[C@@H](C)[C@]2(O)CO)O[C@@H](CO)[C@H](O)[C@H]1O [Dihydrostreptomycin sulfate] (20 µM)
- growth [1]: 1.08
- growth [2]: 0.98
- growth [3]: 0.92
- growth [4]: 0.933
- fold change of Histamine concentration [5]: 0.704 (inactive)
- fold change of Tryptamine concentration [6]: 1.25 (inactive)
- fold change of Tryptamine concentration [7]: 0.984 (inactive)
- fold change of Putrescine concentration [8]: 0.958 (inactive)
- fold change of Putrescine concentration [9]: 0.922 (inactive)
- fold change of Cadaverine concentration [10]: 1.01 (inactive)
- fold change of Cadaverine concentration [11]: 0.993 (inactive)
- fold change of 2-Phenylethylamine concentration [12]: 0.991 (inactive)

Structure (SMILES): O=S(=O)(c1cccc2cnccc12)N1CCCNCC1 [Fasudil Hydrochloride] (20 µM)
- growth [1]: 1.22
- growth [2]: 0.981
- growth [3]: 0.977
- growth [4]: 0.969
- fold change of Histamine concentration [5]: 1.05 (inactive)
- fold change of Tryptamine concentration [6]: 0.964 (inactive)
- fold change of Tryptamine concentration [7]: 1.01 (inactive)
- fold change of Putrescine concentration [8]: 1.01 (inactive)
- fold change of Putrescine concentration [9]: 1.03 (inactive)
- fold change of Cadaverine concentration [10]: 1.03 (inactive)
- fold change of Cadaverine concentration [11]: 1.01 (inactive)
- fold change of 2-Phenylethylamine concentration [12]: 0.942 (inactive)

Structure (SMILES): CCN[C@H]1C[C@H](C)S(=O)(=O)c2sc(S(N)(=O)=O)cc21 [Dorzolamide hydrochloride] (20 µM)
- growth [1]: 1.23
- growth [2]: 1.05
- growth [3]: 1.02
- growth [4]: 1.15
- fold change of Histamine concentration [5]: 0.991 (inactive)
- fold change of Tryptamine concentration [6]: 0.996 (inactive)
- fold change of Tryptamine concentration [7]: 0.977 (inactive)
- fold change of Putrescine concentration [8]: 1.06 (inactive)
- fold change of Putrescine concentration [9]: 0.977 (inactive)
- fold change of Cadaverine concentration [10]: 0.965 (inactive)
- fold change of Cadaverine concentration [11]: 0.993 (inactive)
- fold change of 2-Phenylethylamine concentration [12]: 0.992 (inactive)

Structure (SMILES): Cc1cc(C)nc(NS(=O)(=O)c2ccc(N)cc2)n1 [Sulfamethazine sodium salt] (20 µM)
- growth [1]: 1.01
- growth [2]: 0.957
- growth [3]: 0.984
- growth [4]: 0.999
- fold change of Histamine concentration [5]: 1.06 (inactive)
- fold change of Tryptamine concentration [6]: 1.06 (inactive)
- fold change of Tryptamine concentration [7]: 1.04 (inactive)
- fold change of Putrescine concentration [8]: 0.93 (inactive)
- fold change of Putrescine concentration [9]: 1.03 (inactive)
- fold change of Cadaverine concentration [10]: 0.986 (inactive)
- fold change of Cadaverine concentration [11]: 0.995 (inactive)
- fold change of 2-Phenylethylamine concentration [12]: 1.07 (inactive)

Structure (SMILES): CNCCc1ccccn1 [Betahistine mesylate] (20 µM)
- growth [1]: 1.26
- growth [2]: 1
- growth [3]: 1.02
- growth [4]: 1.25
- fold change of Histamine concentration [5]: 0.991 (inactive)
- fold change of Tryptamine concentration [6]: 0.994 (inactive)
- fold change of Tryptamine concentration [7]: 1.02 (inactive)
- fold change of Putrescine concentration [8]: 1.03 (inactive)
- fold change of Putrescine concentration [9]: 0.995 (inactive)
- fold change of Cadaverine concentration [10]: 0.967 (inactive)
- fold change of Cadaverine concentration [11]: 0.993 (inactive)
- fold change of 2-Phenylethylamine concentration [12]: 1.01 (inactive)

Structure (SMILES): C[C@]12CC[C@@H]3c4ccc(O)cc4CC[C@H]3[C@@H]1CCC2=O [Estrone] (20 µM)
- growth [1]: 1.03
- growth [2]: 1.02
- growth [3]: 1.03
- growth [4]: 1.01
- fold change of Histamine concentration [5]: 1.07 (inactive)
- fold change of Tryptamine concentration [6]: 1.06 (inactive)
- fold change of Tryptamine concentration [7]: 0.894 (inactive)
- fold change of Putrescine concentration [8]: 1.04 (inactive)
- fold change of Putrescine concentration [9]: 1.02 (inactive)
- fold change of Cadaverine concentration [10]: 1.02 (inactive)
- fold change of Cadaverine concentration [11]: 1.01 (inactive)
- fold change of 2-Phenylethylamine concentration [12]: 0.884 (inactive)

Structure (SMILES): CNCCCC12CCC(c3ccccc31)c1ccccc12 [Maprotiline hydrochloride] (20 µM)
- growth [1]: 1.03
- growth [2]: 1.01
- growth [3]: 0.999
- growth [4]: 1.09
- fold change of Histamine concentration [5]: 0.982 (inactive)
- fold change of Tryptamine concentration [6]: 0.973 (inactive)
- fold change of Tryptamine concentration [7]: 0.913 (inactive)
- fold change of Putrescine concentration [8]: 1.02 (inactive)
- fold change of Putrescine concentration [9]: 1.01 (inactive)
- fold change of Cadaverine concentration [10]: 1.03 (inactive)
- fold change of Cadaverine concentration [11]: 1.01 (inactive)
- fold change of 2-Phenylethylamine concentration [12]: 0.884 (inactive)

Structure (SMILES): Cc1cccc(C)c1NC(=O)C1CCCCN1C (centres undefined) [Mepivacaine hydrochloride] (20 µM)
- growth [1]: 1.21
- growth [2]: 1.02
- growth [3]: 1.08
- growth [4]: 0.946
- fold change of Histamine concentration [5]: 0.905 (inactive)
- fold change of Tryptamine concentration [6]: 1.02 (inactive)
- fold change of Tryptamine concentration [7]: 1.06 (inactive)
- fold change of Putrescine concentration [8]: 1 (inactive)
- fold change of Putrescine concentration [9]: 0.977 (inactive)
- fold change of Cadaverine concentration [10]: 1 (inactive)
- fold change of Cadaverine concentration [11]: 1.01 (inactive)
- fold change of 2-Phenylethylamine concentration [12]: 1.05 (inactive)

Structure (SMILES): CC1(C)O[C@@H]2C[C@H]3[C@@H]4C[C@H](F)C5=CC(=O)CC[C@]5(C)[C@H]4[C@@H](O)C[C@]3(C)[C@]2(C(=O)CO)O1 [Flurandrenolide] (20 µM)
- growth [1]: 0.993
- growth [2]: 1.15
- growth [3]: 0.987
- growth [4]: 1.27
- fold change of Histamine concentration [5]: 0.982 (inactive)
- fold change of Tryptamine concentration [6]: 1.08 (inactive)
- fold change of Tryptamine concentration [7]: 1.16 (inactive)
- fold change of Putrescine concentration [8]: 1.18 (inactive)
- fold change of Putrescine concentration [9]: 0.966 (inactive)
- fold change of Cadaverine concentration [10]: 0.954 (inactive)
- fold change of Cadaverine concentration [11]: 1.04 (inactive)
- fold change of 2-Phenylethylamine concentration [12]: 1.33 (inactive)

Structure (SMILES): NS(=O)(=O)c1cc2c(cc1Cl)N=C(CSCc1ccccc1)NS2(=O)=O [Benzthiazide] (20 µM)
- growth [1]: 1.1
- growth [2]: 0.998
- growth [3]: 1.02
- growth [4]: 1.08
- fold change of Histamine concentration [5]: 0.978 (inactive)
- fold change of Tryptamine concentration [6]: 0.983 (inactive)
- fold change of Tryptamine concentration [7]: 0.961 (inactive)
- fold change of Putrescine concentration [8]: 0.975 (inactive)
- fold change of Putrescine concentration [9]: 0.993 (inactive)
- fold change of Cadaverine concentration [10]: 1.02 (inactive)
- fold change of Cadaverine concentration [11]: 0.993 (inactive)
- fold change of 2-Phenylethylamine concentration [12]: 0.939 (inactive)
